Laboratory results reported in the supplement of paper PMC5499739.
Over roughly 16,000 sequences, “Z-score” has its median near -0.37; the highest 2% begin near 3.2. The sample as a whole holds a higher share of the highest values than the screen did.

The sequences below were run on RBM10 RRM1-ZnF (GST-tagged construct) (assay: RNAcompete 7-mer binding Z-score; higher = stronger binding preference).
Method in brief: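 A one-sided Z-score for enrichment, taken across the probes containing each heptamer motif, was assigned to every such motif. The RNA came from a designed pool of 241 399 sequences up to 41 nt (1.5 nmol), bound by 20 pmol of GST-tagged RBM10 constructs in 1 ml Hepes pH 7.8 buffer with glutathione Sepharose beads for 30 min at 4°C. Four 2-min washes at 4°C preceded identification of bound RNA by microarray hybridisation.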

Sequence	RNAcompete 7-mer binding Z-score
GUGGUGG	3.9
GGGUUGG	4.64
CAAUGAA	-0.496
AGGUAAA	1.82
GCGGGAA	2.66
AGUAUUC	-0.493
AUGGAUA	2.89
AGCUAUG	-0.168
AAGGGAU	3.65
GCUGGGA	2.03
AGCGGGG	4.14
GAAUGAC	0.16
UCGGGGU	2.07
CCUGAGG	0.339
AUGGGUC	2.19
AACAGAA	-0.0447
CGCAUAC	-0.61
UUGGGAG	2.68
CCCUUGC	-0.694
ACGGGAA	3.12
ACAGAAG	0.595
CGGAGGU	2.41
GGGUAAG	4.39
AAGGGGG	4.31
GGGAUGA	4.17

Sequence	RNAcompete 7-mer binding Z-score
GAUGGUG	3.27
UUCUUAG	-0.698
GGCCGAG	0.462
UCAUCUG	-0.844
AGGUGAU	1.8
AUCCGGU	-0.227
AUGGGAU	3.45
AGAUGAG	1.43
GAGGAAU	1.58
GCUAUGC	-0.269
AGUGGGA	4.13
AGGGAUC	1.02
CUGGGGU	2.18
CACCAAU	-0.639
GAGUGUA	0.972
AAGGGAC	3.18
UUGGGUU	2.66
UCGGUGA	0.452
AGGGAAC	2.57
UAAACAA	-0.392
UACAAGA	-0.295
GGGGUAU	3.17
AGGAGGG	3.53
CGGGUGU	2.14
GUUCGGC	-0.0869

Sequence	RNAcompete 7-mer binding Z-score
GAAGGAG	4.72
GUCUGAC	-0.529
CGGGUGA	2.66
AAGUGGU	1.82
UGGGAGA	2.78
UGGGAAA	2.58
CAGGGUC	1.09
UCGGGAA	1.33
UAGUCGA	-0.191
CUAUUGC	-0.714
GGUGGUC	2.06
GUACUGA	0.0138
AUACUAG	-0.337
CUGGGUU	1.53
AGGGAGG	3.68
AUGCAAG	0.472
GUUUGGG	3.59
UUGCAGA	-0.171
AUCGGGU	1.7
AAUAGGG	3.28
CGGAUGU	1.04
GUUCGAG	-0.00571
CUGGGAU	1.11
AGUUGCU	-0.334
GGGAUAC	2.5

Sequence	RNAcompete 7-mer binding Z-score
CUGGGUG	1.83
AAGAAGA	1.11
AGGGGCA	2.47
ACUAUAC	-0.642
AGGAUCC	-0.34
AGGGGGG	2.76
UCAUCCG	-0.808
CGGUAAA	0.29
AGAUAUC	-0.688
GCAUUCG	-0.444
GCCAGUA	-0.288
GCGGGGC	2.47
UCGUCAA	-0.594
UGGGGUA	3.56
GGGAGUG	3.73
CACCCUC	-0.578
AUCCUAC	-0.87
AGAGAGG	1.27
AGGAAUG	2.25
CCUCGGG	0.423
UGAAAAG	0.381
AAUUAUA	-0.464
UGGGAGC	2.86
GAGGAAG	3.26
GGGGUAG	4.61

Sequence	RNAcompete 7-mer binding Z-score
UGUGGAG	2.62
UGCGAUA	-0.223
GGGAACA	2.67
CUUACCC	-0.792
CAAGGAU	1.36
GAAGGUA	3.84
AGAAUGU	0.235
GAGGGCU	1.3
AUGGAUU	1.71
GCAGGGU	3.43
UCGAGCG	0.0723
UGGGUCG	2.09
AGGUGUU	0.988
AGAAGGU	3.26
AAUGGAG	3.43
UCUGUGA	-0.581
GGGCGGA	2.86
CCCUGGA	-0.123
AGCGGGU	3.07
GAGGGGG	2.9
UGGGAAU	2.53
GGAGGGA	4.01
GGGGAAA	3.19
AGGUGGA	3.15
AGUCAGU	0.0105

Sequence	RNAcompete 7-mer binding Z-score
UAAUGGG	2.84
UCGGGGC	1.65
AAAGGUG	3.71
AAGGGAG	3.99
GAAGGCA	1.7
AAGGAGA	3.37
GUGGGUC	2.36
GUGGGGG	4.47
UGAAGGA	2.99
CCGGGGA	1.27
UGGGUUA	3.28
UGUGUCG	0.043
UUAACGU	-0.324
AACGGGU	3.03
CGCCUAA	-0.694
UGGCGGG	3.47
CAUCACC	-0.795
GCGCAAA	-0.181
AGUGUCC	-0.604
GAGAUGU	0.361
ACCCACU	-0.675
GGGUAGA	3.74
GGGAGGU	3.68
GAGGGUA	3.95
GGUUAGC	1.12

Sequence	RNAcompete 7-mer binding Z-score
GGGAGGA	3.47
GCCUGCU	-0.724
ACUGGGG	1.89
AAAUCCC	-0.86
AGGGCAG	2.11
GAGUGGA	3.26
GGGGCGU	2.64
AGAUGCG	0.111
AUUUAUC	-0.691
GGUUACA	1.26
GGAGAGA	1.46
UGGGCGC	1.16
CCGAAGC	-0.61
GGGUAUG	4.08
GGAGUUG	2.64
CAGCAAC	-0.539
UUCUUUG	-0.659
ACGACAC	-0.496
CGACGCA	-0.36
GGGGCAG	3.4
UUGGUUC	-0.344
UUACGCU	-0.5
GAGGUAA	2.23
UGUUUAG	-0.0155
CUCACUU	-0.925

Sequence	RNAcompete 7-mer binding Z-score
AUGGGUU	2.89
AAGGGAA	4.37
GAGGCAC	0.628
UGACCAC	-0.49
ACAUCCC	-0.587
GGGGAGG	3.64
GAAUGGA	4.02
AAUGGUA	2.63
UGGAUAU	1.17
CUCAAUA	-0.802
CGGAAGG	2.53
GUUUGGA	1.36
AUACGAA	-0.194
GUGGAGC	2.91
AAGGGCA	2.78
AGGGUUC	0.985
GCGAAAA	0.0528
GGUCGGU	1.24
AAUAGGC	0.192
AUGGUGA	2.6
AGGUGGU	2.18
AUGGUGG	3.82
UGGUGAG	2.98
CCGAAGG	0.179
UGGUACG	1.43

Sequence	RNAcompete 7-mer binding Z-score
GAAGUUA	0.309
GAGCUGG	1.88
UCGGGUG	2.34
GCGGGGU	3.75
AGUGGAU	2.35
CGCGGGA	1.05
GUGGAAC	1.61
ACCACCA	-0.503
AUGGGGA	4.27
GGGAAAA	3.4
GGAUGUG	3.43
UCGACGA	-0.327
AAACCCC	-0.597
AAACGGU	1.16
UGUCUCU	-0.649
UAUAGGG	2.69
CUGGGAA	1.47
AGUGGUG	2.37
GAUGAGG	3.56
GCGUCAC	-0.0252
UCGGUGU	0.524
GGGGUUU	3.16
CAGGGAU	2.36
CACGCGC	-0.366
GAUAUAU	-0.178

Sequence	RNAcompete 7-mer binding Z-score
GGAGCGC	1.27
GGAUUGU	1.22
AGAUAAA	0.0463
UGGAAAG	2.84
GACUCUA	-0.642
UCAUUAA	-0.509
UAGGGUA	3.47
CGGAUGA	1.15
GGGUUAG	4.38
CGGGAAG	2.18
GGGGAUU	2.75
AACGGCA	0.42
UACCAAC	-0.668
CCAAGAC	-0.646
GGAGGUG	3.72
UGGGGAU	3.57
GGGGAAC	2.42
UUGGGGU	3.27
GCGAAGG	2.06
AAAGGCG	1.21
AUAGGCA	0.686
GAGGAUG	3.1
AGUGGAA	3.24
UCGCGUA	-0.532
GCGUUUG	0.131

Sequence	RNAcompete 7-mer binding Z-score
GGUAGCG	1.67
GGCGGGU	2.9
GUAAGGA	2.67
UAGUAGU	-0.035
UUGCCGC	-0.662
GGGCCGU	0.53
GGGGUUA	3.21
UGUUAUC	-0.457
UUUGGGU	2.47
AAUUGCC	-0.626
UAGGUUG	2.09
AGAAGAG	1.64
UGGUGGC	1.8
AUCGGUG	0.894
AUAUUAU	-0.402
UAACUGA	-0.295
GAGGUGU	2.37
AGAGGGG	2.11
CCAACAC	-0.5
UGUAGGU	1.75
AAGGGUC	1.72
GUGGGUA	3.53
UCAACAC	-0.461
UCCAACU	-0.85
UUUAGGC	-0.321

Sequence	RNAcompete 7-mer binding Z-score
GGAGGGG	4.57
UGUGUGG	1.89
GUGGGAU	3.68
AGGGGGA	2.47
UGGGUAG	3.5
AUUCCUA	-0.756
GGACGGC	1.19
UGGGUUU	2.64
AAACCAG	-0.324
UUGUUUG	0.0138
UUCCCGC	-0.759
AUGGGGU	3.92
GACCGGC	-0.532
GCGGGAG	2.86
UAAGGCG	1.03
GUGGGAA	3.62
GAAUGCU	-0.184
GGUUGAG	3.3
CAAGUAA	-0.275
CACCUAU	-0.902
CAGGGAA	2.96
UGGGGGA	3.71
GGGGUGA	4.16
GAGGGGC	2.44
AAGGAUA	2.99

Sequence	RNAcompete 7-mer binding Z-score
GAUAUGG	3.3
UUAUACA	-0.542
UCACUUC	-0.824
UAUGGAG	1.67
CGGGAUA	1.56
AAGGUAA	2.97
CCAGGGU	1.29
UUACGCA	-0.584
GGUGGGU	3.78
GUGUGGG	3.93
GCGGUGA	1.2
UCCCUGG	-0.24
AUGGGUA	3.54
AACUCUA	-0.854
AUGUGGU	1.52
AACCAUC	-0.763
CUGGGGG	2.28
GGAAUGG	4.85
GAAUGGG	4.76
GGAUGUU	0.959
GCGGGGG	3.94
GUUACCG	-0.0999
GUUGAGC	0.706
GGUAUGU	1.56
GCUGGGG	2.64

Sequence	RNAcompete 7-mer binding Z-score
GGAAGGA	4.79
AGGGUGC	2.6
UCGUGGG	2.53
AUGGUGC	1.03
ACGAUUA	-0.366
AACUUCC	-0.919
GGGUAGG	4.65
AUGACGG	1.39
GGGAUAA	3.48
UAAGGAU	1.42
CAGCGCG	-0.324
GCCGCGA	-0.422
CGAAUGG	1.29
CCGGGGG	1.54
ACGGUUG	1.78
AGGAACU	-0.0155
UAGGGUU	3.33
GGAUAGG	4.11
UCGGGGA	1.6
AAUGGUG	2.79
GGGGGCA	2.92
CUUGGGU	1.38
UAUGGGG	3.4
CAAUUAA	-0.633
GGACGGG	4.52

Sequence	RNAcompete 7-mer binding Z-score
GAGCAUU	-0.353
GCCAGCG	-0.0544
GGGGGGC	2.37
UUGGUUG	0.917
CGGGUAU	1.59
CGUAAAG	-0.116
UGAAUAG	0.387
UCCUUUG	-0.876
UGGCGGA	1.83
CAAGGAG	2.17
UGACUCG	-0.487
AGUUAGU	-0.0642
UGGGCCU	0.335
GGGAGCG	3.35
GGGGGGU	3.81
CGAGAAG	0.495
UGUAGGG	3.6
CGUCUGC	-0.759
GGGGUGU	4.3
